Laboratory results: the supplement of paper PMC12297408
Where “and” joins values, the source holds several entries; their conditions need not be identical. Equal values may be shown once. Values without a mark were called inactive.

Columns and labels:
[1] = system: Plasmodium falciparum NF54/iGP1_RE9H ulg8 stage V gametocytes; assay: gametocyte viability (luciferase signal relative to DMSO control) (% of DMSO control); higher = less gametocytocidal activity, active = 50 or less; conditions: exposure time: 72 h
Protocol: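 Synchronous P. falciparum NF54/iGP1_RE9H ulg8 mature stage V gametocytes (day 12) were exposed to Cayman Epigenetics Screening Library compounds at 10 µM or 1 µM for 72 h at 37 °C. Viability was read as RE9H luciferase bioluminescence, normalised to DMSO plate controls (100%); 50 µM methylene blue was the positive control.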

[2] = system: Plasmodium falciparum NF54/iGP1_RE9H ulg8 stage V gametocytes; assay: gametocyte viability (luciferase signal relative to DMSO control) (% of DMSO control); higher = less gametocytocidal activity, active = 50 or less; conditions: exposure time: 72 h; remark: listed apart in the source
Outline: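 In 96-well plates holding nanolitre spots of compound (10 mM DMSO stocks), NF54/iGP1_RE9Hulg8 stage V gametocytes from day 12 were added at ~2.5% gametocytemia and 3% hematocrit in medium with 0.5% Albumax II, giving single wells at 10 µM or 1 µM. Incubation lasted 72 h at 37 °C. Each 90 µl sample then received 10 µl D-luciferin (30 mg/ml) before luminescence reading on an IVIS Lumina II, and viability was normalized to the mean of DMSO vehicle wells on the same plate.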

SMILES: O=C(NCC(=O)N1CCCC1)Nc1ccc2cnccc2c1
- gametocyte viability ([1]; concentration: 1 µM): 91.7
- gametocyte viability ([1]; concentration: 10 µM): 93.4

SMILES: O=C(NO)c1cccc(C(=O)NCCc2ccccc2)c1
- gametocyte viability ([1]; concentration: 1 µM): 98.3
- gametocyte viability ([1]; concentration: 10 µM): 64.6

SMILES: CCCCCOc1ccc(/C=C\c2cccc(O)c2C(=O)O)cc1
- gametocyte viability ([1]; concentration: 1 µM): 87.3
- gametocyte viability ([1]; concentration: 10 µM): 88.4

SMILES: COc1cc2c(NC3CCN(C(C)C)CC3)nc(C3CCCCC3)nc2cc1OCCCN1CCCC1
- gametocyte viability ([1]; concentration: 1 µM): 77.7
- gametocyte viability ([1]; concentration: 10 µM): 15.4 (active)

SMILES: O=C(CCCCCCC(=O)Nc1ccc(I)cc1)NO [4-iodo-SAHA]
- gametocyte viability ([1]; concentration: 1 µM): 88.3
- gametocyte viability ([1]; concentration: 10 µM): 67.2

SMILES: COc1ccccc1C(=O)Nc1cc2c(cc1N1CCNC[C@H]1C)n(C)c(=O)n2C
- gametocyte viability ([1]; concentration: 1 µM): 88.2
- gametocyte viability ([1]; concentration: 10 µM): 93.7

SMILES: COc1cc(-c2cn(C)c(=O)c3cnccc23)c(OC)cc1CN(C)C
- gametocyte viability ([1]; concentration: 1 µM): 86.9
- gametocyte viability ([1]; concentration: 10 µM): 85.8

SMILES: O=C(O)CCCc1ccccc1 [Sodium 4-Phenylbutyrate]
- gametocyte viability ([1]; concentration: 1 µM): 90.4
- gametocyte viability ([1]; concentration: 10 µM): 89.2

SMILES: O=C(NN=Cc1c(O)ccc2ccccc12)c1ccncc1
- gametocyte viability ([1]; concentration: 1 µM): 84.7
- gametocyte viability ([1]; concentration: 10 µM): 65.4

SMILES: COc1cc2c(cc1OCCCN1CCCC1)N=C(N)C21CCC1
- gametocyte viability ([1]; concentration: 1 µM): 89.9
- gametocyte viability ([1]; concentration: 10 µM): 93.7

SMILES: CCCC(=O)[O-].[Na+] [Sodium Butyrate]
- gametocyte viability ([1]; concentration: 1 µM): 83.8
- gametocyte viability ([1]; concentration: 10 µM): 84.7

SMILES: CCCCCCCCCCCCCCCc1cccc(O)c1C(=O)O [Anacardic Acid]
- gametocyte viability ([1]; concentration: 1 µM): 84.7
- gametocyte viability ([1]; concentration: 10 µM): 82.9

SMILES: CNC(=O)CN1CCC(Oc2cc3c(Nc4cccc(Cl)c4F)ncnc3cc2OC)CC1
- gametocyte viability ([2]; concentration: 1 µM): 103
- gametocyte viability ([2]; concentration: 10 µM): 106

SMILES: N#CC(=C(/N)Sc1ccccc1N)/C(C#N)=C(/N)Sc1ccccc1N
- gametocyte viability ([2]; concentration: 1 µM): 100
- gametocyte viability ([2]; concentration: 10 µM): 103

SMILES: Cc1csc(-c2nnc(Nc3ccc(Oc4ncccc4-c4ccnc(N)n4)cc3)c3ccccc23)c1
- gametocyte viability ([2]; concentration: 1 µM): 103
- gametocyte viability ([2]; concentration: 10 µM): 112

SMILES: CC(=O)Nc1nc(C)c(-c2ccc(Cl)c(S(=O)(=O)NCCO)c2)s1
- gametocyte viability ([2]; concentration: 1 µM): 81.5
- gametocyte viability ([2]; concentration: 10 µM): 13.6 (active)

SMILES: Cc1ccc(S(=O)(=O)Nc2nc3ccccc3nc2Nc2ccc3nsnc3c2)cc1
- gametocyte viability ([2]; concentration: 1 µM): 87.4
- gametocyte viability ([2]; concentration: 10 µM): 103

SMILES: CC1(COc2ccc3c(c2)ncn3-c2ccc3cccc(N4CCC(N)CC4)c3n2)COC1
- gametocyte viability ([2]; concentration: 1 µM): 125
- gametocyte viability ([2]; concentration: 10 µM): 112

SMILES: O=c1ncn2nc(Sc3ccc(F)cc3F)ccc2c1-c1c(Cl)cccc1Cl
- gametocyte viability ([2]; concentration: 1 µM): 95.2
- gametocyte viability ([2]; concentration: 10 µM): 103

SMILES: COc1cc2c(Oc3ccc(NC(=O)C4(C(=O)Nc5ccc(F)cc5)CC4)cc3F)ccnc2cc1OCCCN1CCOCC1
- gametocyte viability ([2]; concentration: 1 µM): 86.7
- gametocyte viability ([2]; concentration: 10 µM): 91.5

SMILES: O=C1Cc2c([nH]c3ccc(Br)cc23)-c2ccccc2N1 [Kenpaullone]
- gametocyte viability ([2]; concentration: 1 µM): 62.2
- gametocyte viability ([2]; concentration: 10 µM): 16.3 (active)

SMILES: O=c1c(-c2ccc(O)cc2)coc2cc(O)cc(O)c12 [Genistein]
- gametocyte viability ([2]; concentration: 1 µM): 95.5
- gametocyte viability ([2]; concentration: 10 µM): 83.9

SMILES: Cn1c(=O)c(F)c(Nc2ccc(I)cc2F)c2c(=O)n(C[C@@H](O)CO)cnc21
- gametocyte viability ([2]; concentration: 1 µM): 108
- gametocyte viability ([2]; concentration: 10 µM): 114

SMILES: Oc1ccc(-c2nc(-c3ccc(F)cc3)c(-c3ccncc3)[nH]2)cc1
- gametocyte viability ([2]; concentration: 1 µM): 112 and 117
- gametocyte viability ([2]; concentration: 10 µM): 115 and 132

SMILES: NC1(Cc2ccc(Cl)cc2)CCN(c2ncnc3[nH]ccc23)CC1
- gametocyte viability ([2]; concentration: 1 µM): 114
- gametocyte viability ([2]; concentration: 10 µM): 78.9

SMILES: O=c1cc(N2CCOCC2)oc2c(-c3ccccc3)cccc12
- gametocyte viability ([2]; concentration: 1 µM): 105 and 79.5
- gametocyte viability ([2]; concentration: 10 µM): 103 and 92

SMILES: Nc1nc2ncnc-2c[nH]1 [2-Aminopurine]
- gametocyte viability ([2]; concentration: 1 µM): 97.6
- gametocyte viability ([2]; concentration: 10 µM): 103

SMILES: CC(C)(C)n1nc(-c2ccc(Cl)cc2)c2c(N)ncnc21
- gametocyte viability ([2]; concentration: 1 µM): 97
- gametocyte viability ([2]; concentration: 10 µM): 99.4

SMILES: CCN(CCO)CCCOc1ccc2c(Nc3cc(CC(=O)Nc4cccc(F)c4)[nH]n3)ncnc2c1 [Barasertib (AZD1152-HQPA)]
- gametocyte viability ([2]; concentration: 1 µM): 104
- gametocyte viability ([2]; concentration: 10 µM): 93.1

SMILES: C[C@@H]1CCN(C(=O)CC#N)C[C@@H]1N(C)c1ncnc2[nH]ccc12
- gametocyte viability ([2]; concentration: 1 µM): 107
- gametocyte viability ([2]; concentration: 10 µM): 110

SMILES: NC(=O)c1ccc(N(C(N)=O)c2c(F)cccc2F)nc1-c1ccc(F)cc1F
- gametocyte viability ([2]; concentration: 1 µM): 99.2
- gametocyte viability ([2]; concentration: 10 µM): 103

SMILES: O=C(Nc1ccc(OC(F)(F)F)cc1)c1sccc1NCc1ccnc2ccccc12
- gametocyte viability ([2]; concentration: 1 µM): 96.9
- gametocyte viability ([2]; concentration: 10 µM): 86.6

SMILES: COc1cc2ncnc(Nc3cccc(Cl)c3)c2cc1OC
- gametocyte viability ([2]; concentration: 1 µM): 109
- gametocyte viability ([2]; concentration: 10 µM): 104

SMILES: Clc1ccc(C2(c3ccc(-c4cn[nH]c4)cc3)CCNCC2)cc1
- gametocyte viability ([2]; concentration: 1 µM): 112
- gametocyte viability ([2]; concentration: 10 µM): 76.9

SMILES: O=C(O)c1ccc(Nc2ncc3c(n2)-c2ccc(Cl)cc2C(c2c(F)cccc2F)=NC3)cc1
- gametocyte viability ([2]; concentration: 1 µM): 102
- gametocyte viability ([2]; concentration: 10 µM): 103

SMILES: Cn1c(=O)n(-c2ccc(C(C)(C)C#N)cc2)c2c3cc(-c4cnc5ccccc5c4)ccc3ncc21
- gametocyte viability ([2]; concentration: 1 µM): 96.8
- gametocyte viability ([2]; concentration: 10 µM): 104

SMILES: CNC(=O)Nc1ccc(-c2nc(N3CC4CCC(C3)O4)c3cnn(C4CCC5(CC4)OCCO5)c3n2)cc1
- gametocyte viability ([2]; concentration: 1 µM): 103
- gametocyte viability ([2]; concentration: 10 µM): 108

SMILES: N#CC(=Cc1ccc(O)c(O)c1)C(=O)NCc1ccccc1
- gametocyte viability ([2]; concentration: 1 µM): 95.7
- gametocyte viability ([2]; concentration: 10 µM): 101

SMILES: C=CC(=O)Nc1cccc(Oc2nc(Nc3ccc(N4CCN(C)CC4)cc3OC)ncc2Cl)c1
- gametocyte viability ([2]; concentration: 1 µM): 91.9
- gametocyte viability ([2]; concentration: 10 µM): 97.3

SMILES: COc1ccc(-c2cc3c(C)nc(N)nc3n([C@H]3CC[C@H](OCCO)CC3)c2=O)cn1
- gametocyte viability ([2]; concentration: 1 µM): 95.3
- gametocyte viability ([2]; concentration: 10 µM): 84.2

SMILES: CC1CNCCN1S(=O)(=O)c1cccc2cnccc12 (centres undefined)
- gametocyte viability ([2]; concentration: 1 µM): 97.5
- gametocyte viability ([2]; concentration: 10 µM): 97.9

SMILES: CO[C@H]1C[C@@H]2CC[C@@H](C)[C@@](O)(O2)C(=O)C(=O)N2CCCC[C@H]2C(=O)O[C@H]([C@H](C)C[C@@H]2CC[C@@H](O)[C@H](OC)C2)CC(=O)[C@H](C)/C=C(\C)[C@@H](O)[C@@H](OC)C(=O)[C@H](C)C[C@H](C)/C=C/C=C/C=C/1C [Rapamycin (Sirolimus)]
- gametocyte viability ([2]; concentration: 1 µM): 99.3
- gametocyte viability ([2]; concentration: 10 µM): 79.7

SMILES: C[C@@H](Oc1cc(-c2cnn(C3CCNCC3)c2)cnc1N)c1c(Cl)ccc(F)c1Cl
- gametocyte viability ([2]; concentration: 1 µM): 88.7
- gametocyte viability ([2]; concentration: 10 µM): 30.2 (active)

SMILES: O=C(NOCC1CC1)c1ccc(F)c(F)c1Nc1ccc(I)cc1Cl
- gametocyte viability ([2]; concentration: 1 µM): 93.2
- gametocyte viability ([2]; concentration: 10 µM): 98.6

SMILES: O=C(NOC[C@H](O)CO)c1ccc(F)c(F)c1Nc1ccc(I)cc1F
- gametocyte viability ([2]; concentration: 1 µM): 114
- gametocyte viability ([2]; concentration: 10 µM): 110

SMILES: COc1cc2c(N3CCN(C(=O)Nc4ccc(OC(C)C)cc4)CC3)ncnc2cc1OCCCN1CCCCC1 [Tandutinib (MLN518)]
- gametocyte viability ([2]; concentration: 1 µM): 98.8
- gametocyte viability ([2]; concentration: 10 µM): 91.8

SMILES: O=C1NC(=O)/C(=C/c2ccc3c(c2)OC(F)(F)O3)S1
- gametocyte viability ([2]; concentration: 1 µM): 103
- gametocyte viability ([2]; concentration: 10 µM): 106

SMILES: Cc1cc(C(C)Nc2ccccc2)c2nc(N3CCOCC3)cc(=O)n2c1 (centres undefined)
- gametocyte viability ([2]; concentration: 1 µM): 90.1
- gametocyte viability ([2]; concentration: 10 µM): 89

SMILES: CC(C)(C)c1cnc(CSc2cnc(NC(=O)C3CCNCC3)s2)o1
- gametocyte viability ([2]; concentration: 1 µM): 104
- gametocyte viability ([2]; concentration: 10 µM): 101

SMILES: CNCCNS(=O)(=O)c1cccc2cnccc12
- gametocyte viability ([2]; concentration: 1 µM): 104
- gametocyte viability ([2]; concentration: 10 µM): 108

SMILES: CCCS(=O)(=O)Nc1ccc(F)c(C(=O)c2c[nH]c3ncc(Cl)cc23)c1F
- gametocyte viability ([2]; concentration: 1 µM): 102
- gametocyte viability ([2]; concentration: 10 µM): 107

SMILES: Cc1cc(Nc2cc(CN3CCOCC3)c3nc(C)c(Cc4ccc(Cl)cc4F)n3n2)n[nH]1
- gametocyte viability ([2]; concentration: 1 µM): 95.6
- gametocyte viability ([2]; concentration: 10 µM): 97.8
